# Laboratory results reported in PubChem BioAssay (NCI).
# The panel holds about 79,000 compounds, 15% with a hit somewhere; the sample as a whole holds those more often. A number with no mark means an inactive call. Calls of active or inactive are those of the source. Cut-off read from the data, not from the text of the source: active = growth inhibition above about 70%; inactive = the rest.
# Key:
# [1] = NCI Yeast Anticancer Drug Screen. Data for the rad50 strain (AID 155);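 note: 0% = growth of vehicle-only cultures of the same strain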; conditions: S. cerevisiae rad50 strain growth inhibition, active compounds read high
# Procedure, shortened: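 Growth of the mutant yeast was measured after compound exposure and referenced to vehicle-treated cultures.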
# [2] = NCI Yeast Anticancer Drug Screen. Data for the mec2-1 strain (AID 157); conditions: S. cerevisiae mec2-1 strain, active compounds read high
# Procedure, shortened: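 Test agents were screened against the mec2-1 yeast strain, with defined DNA repair or cell cycle alteration. Growth was scored as inhibition against vehicle-only controls.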
# [3] = NCI Yeast Anticancer Drug Screen. Data for the sgs1 mgt1 strain (AID 161);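 note: 0% = growth of cultures given vehicle only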; conditions: S. cerevisiae sgs1 mgt1 strain, active compounds read high
# Procedure, shortened: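 Test agents were incubated with a DNA-repair-mutant yeast strain. Growth was then read and compared against vehicle-treated controls.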
# [4] = NCI Yeast Anticancer Drug Screen. Data for the cln2 rad14 strain (AID 165);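 note: 0% = growth equal to vehicle treated cultures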; conditions: S. cerevisiae cln2 rad14 strain, active compounds read high
# Procedure, shortened: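 Growth of compound-exposed yeast (cln2 rad14 genotype) measured and expressed as inhibition relative to vehicle.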
# [5] = NCI Yeast Anticancer Drug Screen. Data for the bub3 strain (AID 167); conditions: S. cerevisiae bub3 mutant strain, active compounds read high
# Procedure, shortened: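 Whole-cell yeast assay. The mutant strain was incubated with compounds, and growth inhibition was determined by comparison with vehicle-treated cells.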
# [6] = NCI Yeast Anticancer Drug Screen. Data for the mlh1 rad18 strain (AID 175); conditions: S. cerevisiae mlh1 rad18 strain growth inhibition, active compounds read high
# Procedure, shortened: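 In this whole-cell yeast screen, a strain with altered DNA damage repair is challenged with compound, and its growth is measured against matched vehicle-treated controls.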
# [7] = at 5.0 µM (retest, dose inferred, filed as 0.5)
# [8] = at 50.0 µM (retest, dose inferred, filed as 5.0)
Compound,"growth inhibition [1, 7]","growth inhibition [1, 8]",growth inhibition ([1]; at 50.0 µM),"growth inhibition [2, 7]","growth inhibition [2, 8]",growth inhibition ([2]; at 50.0 µM),"growth inhibition [3, 7]","growth inhibition [3, 8]",growth inhibition ([3]; at 50.0 µM),"growth inhibition [4, 7]","growth inhibition [4, 8]",growth inhibition ([4]; at 50.0 µM),"growth inhibition [5, 7]","growth inhibition [5, 8]",growth inhibition ([5]; at 50.0 µM),"growth inhibition [6, 7]","growth inhibition [6, 8]",growth inhibition ([6]; at 50.0 µM)
O=C(C[n+]1ccccc1)C1CCc2ccccc2C1 (configuration not stated),-3%,-4%,9.25%,0%,-2%,5.7%,-1%,0%,-1.5%,0%,-5%,39%,-2%,-3%,-21.1%,-6%,-6%,3.2%
CC[PH+](CC)CC[S-].CC[PH+](CC)CC[S-].[Au+].[Au+],5%,13%,46.4%,14%,18%,-0.55%,12%,23%,11.2%,4%,6%,-12.4%,14%,7%,8.1%,55%,15%,-35.8%
c1ccc2c(c1)[O][Sn][O]2,0%,6%,98.8% (active),1%,3%,99.2% (active),-1%,1%,39.8%,0%,-1%,98.8% (active),-1%,2%,99.4% (active),1%,3%,99% (active)
O=[N+]([O-])/C=C/c1ccc(Cl)cc1[N+](=O)[O-],97% (active),98% (active),99.2% (active),98% (active),99% (active),99.6% (active),99% (active),99% (active),99.5% (active),98% (active),97% (active),99.3% (active),99% (active),99% (active),99.4% (active),96% (active),99% (active),99.2% (active)
Clc1ccccc1C#[C][Hg][C]#Cc1ccccc1Cl,3%,34%,0.25%,3%,94% (active),5.95%,4%,95% (active),19.9%,1%,29%,-4.95%,-3%,92% (active),-9.2%,5%,76% (active),19.4%
Cc1cc(C(C)(C)c2ccc(O)c(C)c2)ccc1O,-2%,98% (active),99.3% (active),-4%,99% (active),99.4% (active),-6%,98% (active),99.5% (active),1%,98% (active),97.6% (active),-1%,99% (active),99.2% (active),0%,99% (active),99.3% (active)
COC12C(COC(N)=O)C3=C(C(=O)C(C)=C(NC(C)C)C3=O)N1CC1NC12 (configuration not stated),5%,59%,47.6%,10%,72% (active),47.9%,13%,61%,48%,2%,76% (active),52%,1%,35%,30.4%,31%,92% (active),78.6% (active)
CN(C)N(P(N)(Cl)(c1ccccc1)c1ccccc1)P(N)(Cl)(c1ccccc1)c1ccccc1,13%,90% (active),63.2%,22%,97% (active),54.5%,-221%,96% (active),44.9%,0%,88% (active),58.5%,4%,88% (active),49.5%,25%,96% (active),50.6%
Nc1nc(N)c(-c2ccc(Cl)c(Cl)c2)c(COc2ccc(CNC(=O)Nc3cccc(S(=O)(=O)F)c3)cc2Cl)n1,2%,11%,26.8%,-5%,10%,58.9%,-4%,6%,74.8% (active),-6%,11%,-4.6%,0%,20%,13.2%,2%,42%,66.4%
COc1ccc(/C=C\[N+](=O)[O-])cc1OC,47%,97% (active),99.4% (active),27%,99% (active),99.7% (active),25%,99% (active),99.7% (active),12%,99% (active),99% (active),14%,99% (active),99.3% (active),28%,99% (active),99.5% (active)
COc1ccc(CN2CCCN(Cc3ccc(OC)cc3OC)C2c2ccc(N(CCCl)CCCl)cc2)c(OC)c1,2%,49%,71% (active),-9%,8%,22.8%,-5%,42%,60.8%,-8%,43%,30.3%,-8%,-3%,5.25%,55%,95% (active),53.9%
C[C@]12CC[C@H](O)C[C@@H]1CC[C@@H]1[C@@H]2CC[C@]2(C)C(=O)/C(=C/O)C[C@@H]12,-1%,80% (active),54.5%,-1%,68%,97.1% (active),-1%,67%,87% (active),-15%,30%,96.5% (active),-4%,84% (active),95.7% (active),0%,61%,96.5% (active)
S=C1NCCN1,1%,65%,12.2%,-4%,15%,14.7%,0%,35%,-17.6%,5%,14%,38.5%,-1%,21%,-2.65%,2%,51%,4.95%
[N-]=[N+]=Nc1c([N+](=O)[O-])c(=O)n2c3c(cccc13)CCC2,46%,98% (active),85.5% (active),26%,99% (active),88.8% (active),28%,99% (active),92.8% (active),18%,84% (active),90.6% (active),37%,99% (active),90.5% (active),40%,98% (active),90.2% (active)
COc1ccc([Se][Se]c2ccc(OC)cc2OC)c(OC)c1,18%,18%,88.3% (active),23%,23%,89.8% (active),18%,18%,88.5% (active),9%,9%,90% (active),-4%,-4%,89.7% (active),12%,12%,88.4% (active)
O=C(OCC(CCl)OC(=O)C(Cl)(Cl)Cl)C(Cl)(Cl)Cl (configuration not stated),2%,-5%,52.2%,12%,16%,46.4%,-31%,-16%,67%,2%,0%,78.5% (active),1%,-4%,55.3%,-30%,-53%,54.8%
CC(Cl)CN1COc2c3c(c4ccccc4c2C1)CN(CC(C)Cl)CO3 (configuration not stated),0%,98% (active),83.7% (active),2%,99% (active),68.8%,-3%,99% (active),82.8% (active),0%,95% (active),77.5% (active),0%,98% (active),66.4%,0%,97% (active),81.8% (active)
NC(=O)c1cc([N+](=O)[O-])c(Cl)c([N+](=O)[O-])c1,50%,89% (active),88.2% (active),62%,84% (active),86.3% (active),38%,98% (active),89% (active),36%,97% (active),56.5%,49%,97% (active),88.5% (active),57%,85% (active),88.7% (active)
CCC[CH2][Sn]1([CH2]CCC)[O]C(=O)c2ccc(C)cc2[O]1,79% (active),99% (active),98.8% (active),84% (active),99% (active),99.3% (active),85% (active),98% (active),99.2% (active),76% (active),98% (active),98% (active),84% (active),98% (active),98.7% (active),82% (active),97% (active),98.8% (active)
